We go through 9 compounds from PubChem BioAssay (Tox21).

The structures appear in SMILES notation. Unmarked numbers belong to inactive results. Records with an inconclusive call do not appear. Calls of active or inactive are those of the source. Unless noted, the call rests on the fitted dose curve; in most records, active means well fitted curve in the direction sought with a large enough effect in the repeat runs; inconclusive means weak or mixed curves; inactive means no such curve, though single readings can be large; an effect the other way counts as inactive or inconclusive.

Test [1] can be described thus: qHTS assay to identify small molecule agonists of the estrogen receptor alpha (ER-alpha) signaling pathway in the presence of an antagonist - cell viability counter screen (AID 1259386).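 Further: series mostly up to about 92 µM; cells exposed to compounds for 22 h at 37 °C before the viability read; nearly all actives have a fitted effect of over 30% in size.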 The procedure, abridged: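 Cytotoxicity was measured in parallel with the ERE-luciferase agonist screen, in the same wells. The cells were VM7Luc4E2, which endogenously express ER-alpha, and treatment was with compounds plus 10.0nM ICI-182,780 for 22hr.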

Test [2] deals with Progesterone receptor (Homo sapiens) (UniProt P06401). Put plainly: qHTS assay to identify small molecule agonists of the progesterone receptor (PR) signaling pathway (AID 1346784; calls by dose curve; further: nearly all actives have a fitted effect of over 30% in size). The procedure, abridged:
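PR-UAS-bla HEK 293T cells (beta-lactamase reporter under UAS) in 2% charcoal-stripped FBS, dosed with 23 nL compound after 6 hr, incubated 16hr at 37C. LiveBLAzer B/G FRET substrate added, fluorescence read after 2 hours.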

The nature of test [3]: qHTS assay to identify small molecule antagonists of the progesterone receptor (PR) signaling pathway - cell viability counter screen (AID 1346798). Further: series mostly up to about 92 µM; nearly all actives have a fitted effect of over 50% in size. The procedure, abridged: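 PR-UAS-bla HEK293T cells, 3,000/well in 2% charcoal-stripped FBS medium, dosed with compounds plus R5020 agonist and incubated 16 h at 37C. Viability then measured in the same wells by CellTiter-Glo luminescence after 30 min at RT.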

Test [4] in a line: qHTS assay to identify small molecule agonists of the progesterone receptor (PR) signaling pathway - cell viability counter screen (AID 1346799; calls by dose curve; further: nearly all actives have a fitted effect of over 45% in size). The procedure, abridged: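 Counter screen in the PR-UAS-bla HEK293T wells (2% charcoal-stripped FBS, 16 h compound exposure at 37 C) after the bla read. CellTiter-Glo added, 30 min at room temperature, luminescence read as cell viability.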

Test [5] can be described thus: qHTS assay to identify small molecule antagonists of the TGF-beta/Smad signaling pathway - cell viability counter screen (AID 1346824). Further: nearly all actives have a fitted effect of over 50% in size. The procedure, abridged:
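SBE-bla HEK 293T cells, incubated overnight, then compound plus 0.25 ng/mL TGF-beta1 (stock added) for 5 hr at 37 C. Viability was read in the same wells by CellTiter-Glo luminescence after 30 min at room temperature.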

A short description of test [6]: qHTS assay to identify small molecule agonists of the TGF-beta/Smad signaling pathway (AID 1346859; active means well fitted activation curve with a large enough effect in the signal ratio in the repeat runs, not every such curve was filed as active; the % refers to the signal ratio; further: series mostly up to about 77 µM). The procedure, abridged:
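SBE-bla HEK293T cells plated overnight, then compound exposure for 5 h at 37 C. Beta-lactamase reporter read with LiveBLAzer B/G FRET substrate after 2 h at room temperature, fluorescence at 405 nm excitation, 460/530 nm emission.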

The target in test [7] is Thyrotropin-releasing hormone receptor (Homo sapiens) (UniProt P34981). Put plainly: qHTS assay to identify small molecule antagonists of the thyrotropin-releasing hormone receptor (TRHR) signaling pathway (AID 1346877; active means well fitted inhibition curve with a large enough effect in the repeat runs, not every such curve was filed as active; further: series mostly up to about 51 µM). The procedure, abridged:
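Antagonism is measured as suppression of the calcium response to 1 nM TRH in TRHR-HEK293 cells that have been dye-loaded for 2 h at 37 °C after overnight plating. Each compound is tested at 15 concentrations in triplicate.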

The target is the same in test [8]. Put plainly: qHTS assay to identify small molecule agonists of the thyrotropin-releasing hormone receptor (TRHR) signaling pathway (AID 1346891; calls by dose curve; further: series mostly up to about 58 µM). The procedure, abridged: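 HEK293 cells expressing TRHR plated 18 h at 37 C/5% CO2, calcium dye-loaded 2 h at 37 C, then compound added (agonist mode); kinetic calcium fluorescence read 3 min at 1 s intervals; 15 concentrations in triplicate.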

Test [9] is described as follows: Human pregnane X receptor (PXR) small molecule agonists, qHTS cell viability counter screen (AID 1346977). Further: nearly all actives have a fitted effect of over 50% in size. The procedure, abridged:
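PXR-Luc HepG2 cells (2,000/well, 5% charcoal-stripped FBS) preincubated 5 hr, then exposed to compounds 24 hr at 37 C. Viability read in the same wells by CellTiter-Fluor fluorescence, reagent added at 23 hr, 1 hr incubation.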

Test [10] can be described thus: Caspase-3/7 induction in HepG2 cells by small molecules, qHTS assay (AID 1346978). Further: nearly all actives have a fitted effect of over 15% in size. The procedure, abridged: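 Wild-type HepG2 cells, 2,000/well, settled 5 hr at 37 C and 5% CO2, then compound-treated for 17 hr; caspase-3/7 activity read by luminescent Caspase-Glo 3/7 after 30 min at room temperature.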
The nature of test [11]: Caspase-3/7 induction in CHO-K1 cells by small molecules, qHTS cell viability counter screen (AID 1346979). Further: nearly all actives have a fitted effect of over 35% in size. The procedure, abridged:
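Wild-type CHO-K1 cells (1,500/well) treated with compound after 5 h plating; after 16 h at 37C, viability read as CellTiter-Fluor fluorescence following 1 h reagent incubation, in the same wells as the caspase read.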

Test [12] in a line: Caspase-3/7 induction in CHO-K1 cells by small molecules, qHTS assay (AID 1346980). Further: nearly all actives have a fitted effect of over 15% in size. The procedure, abridged:
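Wild-type CHO-K1 cells exposed to compounds for 17hr at 37 C, 5% CO2. Caspase-3/7 activity then measured by Caspase-Glo 3/7 luminescence after 30min at room temperature.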

Test [13] can be described thus: Caspase-3/7 induction in HepG2 cells by small molecules, qHTS cell viability counter screen (AID 1346981). Further: series mostly up to about 92 µM; nearly all actives have a fitted effect of over 30% in size. The procedure, abridged:
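Cell viability is measured as a cytotoxicity counter screen alongside the Caspase-Glo 3/7 readout in identical wells. Wild-type HepG2 cells are treated with test compounds for 16 hr at 37 C before CellTiter-Fluor addition and a 1-hr incubation.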

Test [14] deals with Nuclear receptor subfamily 1 group I member 2 (Homo sapiens) (UniProt O75469). Put plainly: Human pregnane X receptor (PXR) small molecule agonists, qHTS assay (AID 1346982). Further: nearly all actives have a fitted effect of over 35% in size. Further: potency means the concentration at half of the fitted maximal effect. The procedure, abridged:
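Cells: HepG2 stably carrying PXR-Luc. Medium held 5% charcoal-stripped FBS. Compounds in DMSO added after 5 hr plating, incubated 24 hr, then luminescence quantified with ONE-Glo.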

Test [15] addresses Acetylcholinesterase (Homo sapiens) (UniProt P22303). Put plainly: Acetylcholinesterase (AChE) small molecule antagonists: colormetric cell-based qHTS assay (AID 1347395; calls by dose curve; further: nearly all actives have a fitted effect of over 30% in size; further: potency means the concentration at half of the fitted maximal effect). The procedure, abridged: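 SH-SY5Y cells attached overnight, exposed to compound 30 min at 37 C, then given DTNB/acetylthiocholine; after 90 min at 37 C, colorimetric thiocholine read gives cellular AChE activity.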

A short description of test [16]: qHTS assay to identify small molecule agonists of the TGF-beta/Smad signaling pathway - cell viability counter screen (AID 1346829). Further: top concentration of the series differs between compounds; nearly all actives have a fitted effect of over 45% in size. The procedure, abridged: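 After overnight seating at 37 C and 5% CO2, reporter cells got compounds for 5 hr and FRET substrate for 2 hr; cell viability then came from CellTiter-Glo luminescence.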
In test [17] the target is Nuclear receptor subfamily 1 group I member 2 (Rattus norvegicus) (UniProt Q9R1A7). Put plainly: Rat pregnane X receptor (rPXR) activation by small molecules, qHTS assay (AID 1346983). Further: nearly all actives have a fitted effect of over 20% in size. As to conditions: rPXR luciferase reporter cells, One-Glo luminescence, 24 h; max activation: active compounds read high. The procedure, abridged: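 Cell-based rPXR activation assay: rPXR cells, 2,000 per well, rested 5hr at 37 C, then exposed to compounds in DMSO for 24 hr at 37 C. Luciferase activity read by One-Glo luminescence after 30 min at room temperature.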
Nuclear receptor subfamily 1 group I member 2 (Rattus norvegicus), sequence (Q9R1A7 whole entry, looked up): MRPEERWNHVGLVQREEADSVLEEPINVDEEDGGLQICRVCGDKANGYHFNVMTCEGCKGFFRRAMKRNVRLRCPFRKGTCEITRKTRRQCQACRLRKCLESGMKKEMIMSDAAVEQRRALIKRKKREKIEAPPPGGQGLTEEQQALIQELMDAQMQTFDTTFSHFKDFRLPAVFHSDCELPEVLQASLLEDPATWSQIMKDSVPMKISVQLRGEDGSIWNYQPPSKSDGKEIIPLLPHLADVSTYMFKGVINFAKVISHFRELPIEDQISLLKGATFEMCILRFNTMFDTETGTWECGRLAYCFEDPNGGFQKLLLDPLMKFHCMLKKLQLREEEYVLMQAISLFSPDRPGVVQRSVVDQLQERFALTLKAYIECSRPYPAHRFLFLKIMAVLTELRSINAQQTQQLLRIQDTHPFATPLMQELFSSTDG

Test [18] deals with Nuclear receptor subfamily 1 group I member 2 (Homo sapiens) (UniProt O75469). Put plainly: CYP3A4 induction through human pregnane X receptor (PXR) by small molecules, qHTS assay (AID 1346984). Further: nearly all actives have a fitted effect of over 40% in size. The procedure, abridged:
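Quantitative HTS in DPX-2 cells, i.e. HepG2 transfected with PXR response element and CYP3A4-promoter luciferase. Compounds in DMSO incubated 24hr at 37C; then P450-Glo CYP3A4 substrate, 3uM final, 3hr; One-Glo luminescence.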

For test [19] the target is unchanged. Put plainly: Human pregnane X receptor (PXR) activation by small molecules, qHTS assay (AID 1346985). Further: nearly all actives have a fitted effect of over 40% in size. The procedure, abridged: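 DPX-2 cells (HepG2 co-transfected with a PXR response element and a CYP3A4-promoter luciferase construct) were seeded at 2,000 per well, rested 5 hr at 37C, then exposed to DMSO-dissolved compounds for 24 hr. Activation was read as luciferase luminescence.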
On the % scale 0 is the no-effect control and ±100 the full control effect.

Thyrotropin-releasing hormone receptor (Homo sapiens), sequence (P34981 whole entry, looked up): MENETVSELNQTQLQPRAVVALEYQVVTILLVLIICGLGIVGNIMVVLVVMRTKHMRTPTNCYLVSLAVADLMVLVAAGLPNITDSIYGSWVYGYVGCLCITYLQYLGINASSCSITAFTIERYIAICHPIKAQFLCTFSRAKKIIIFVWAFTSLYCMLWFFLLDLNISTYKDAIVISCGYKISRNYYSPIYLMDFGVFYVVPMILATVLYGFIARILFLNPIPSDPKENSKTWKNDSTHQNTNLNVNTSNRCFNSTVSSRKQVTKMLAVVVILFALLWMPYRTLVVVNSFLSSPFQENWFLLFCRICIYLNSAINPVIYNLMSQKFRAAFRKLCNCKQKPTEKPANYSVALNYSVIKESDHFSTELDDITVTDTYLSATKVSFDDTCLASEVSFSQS
Nuclear receptor subfamily 1 group I member 2 (Homo sapiens), sequence (O75469 whole entry, looked up): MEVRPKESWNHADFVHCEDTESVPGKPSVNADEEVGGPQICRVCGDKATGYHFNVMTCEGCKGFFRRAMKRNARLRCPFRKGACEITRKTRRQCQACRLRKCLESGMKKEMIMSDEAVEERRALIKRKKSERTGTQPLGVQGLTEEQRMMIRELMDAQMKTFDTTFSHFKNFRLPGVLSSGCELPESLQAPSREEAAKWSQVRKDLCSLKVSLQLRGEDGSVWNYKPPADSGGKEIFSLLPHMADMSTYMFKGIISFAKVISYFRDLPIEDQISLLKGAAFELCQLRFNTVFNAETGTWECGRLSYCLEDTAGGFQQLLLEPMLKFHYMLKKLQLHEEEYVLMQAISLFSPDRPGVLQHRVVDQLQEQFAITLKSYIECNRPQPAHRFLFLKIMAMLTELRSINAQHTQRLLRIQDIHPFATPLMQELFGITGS
Acetylcholinesterase (Homo sapiens), sequence (P22303 whole entry, looked up): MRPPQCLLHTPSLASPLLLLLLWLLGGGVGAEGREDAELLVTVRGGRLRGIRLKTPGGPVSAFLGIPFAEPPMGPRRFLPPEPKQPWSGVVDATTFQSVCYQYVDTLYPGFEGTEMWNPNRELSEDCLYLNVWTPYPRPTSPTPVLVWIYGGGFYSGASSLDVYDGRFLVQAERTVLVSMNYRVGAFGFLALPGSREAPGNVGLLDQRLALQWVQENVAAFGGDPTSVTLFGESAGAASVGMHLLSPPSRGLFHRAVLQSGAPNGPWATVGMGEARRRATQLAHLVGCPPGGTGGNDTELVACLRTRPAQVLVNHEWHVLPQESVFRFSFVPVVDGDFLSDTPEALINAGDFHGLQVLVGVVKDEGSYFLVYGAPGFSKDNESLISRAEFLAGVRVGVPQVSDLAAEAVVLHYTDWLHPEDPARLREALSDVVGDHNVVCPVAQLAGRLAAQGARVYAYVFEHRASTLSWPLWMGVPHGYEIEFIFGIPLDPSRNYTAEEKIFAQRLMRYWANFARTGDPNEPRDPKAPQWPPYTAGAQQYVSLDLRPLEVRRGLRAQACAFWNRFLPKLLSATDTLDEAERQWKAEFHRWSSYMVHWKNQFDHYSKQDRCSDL
Progesterone receptor (Homo sapiens), sequence (P06401 whole entry, looked up): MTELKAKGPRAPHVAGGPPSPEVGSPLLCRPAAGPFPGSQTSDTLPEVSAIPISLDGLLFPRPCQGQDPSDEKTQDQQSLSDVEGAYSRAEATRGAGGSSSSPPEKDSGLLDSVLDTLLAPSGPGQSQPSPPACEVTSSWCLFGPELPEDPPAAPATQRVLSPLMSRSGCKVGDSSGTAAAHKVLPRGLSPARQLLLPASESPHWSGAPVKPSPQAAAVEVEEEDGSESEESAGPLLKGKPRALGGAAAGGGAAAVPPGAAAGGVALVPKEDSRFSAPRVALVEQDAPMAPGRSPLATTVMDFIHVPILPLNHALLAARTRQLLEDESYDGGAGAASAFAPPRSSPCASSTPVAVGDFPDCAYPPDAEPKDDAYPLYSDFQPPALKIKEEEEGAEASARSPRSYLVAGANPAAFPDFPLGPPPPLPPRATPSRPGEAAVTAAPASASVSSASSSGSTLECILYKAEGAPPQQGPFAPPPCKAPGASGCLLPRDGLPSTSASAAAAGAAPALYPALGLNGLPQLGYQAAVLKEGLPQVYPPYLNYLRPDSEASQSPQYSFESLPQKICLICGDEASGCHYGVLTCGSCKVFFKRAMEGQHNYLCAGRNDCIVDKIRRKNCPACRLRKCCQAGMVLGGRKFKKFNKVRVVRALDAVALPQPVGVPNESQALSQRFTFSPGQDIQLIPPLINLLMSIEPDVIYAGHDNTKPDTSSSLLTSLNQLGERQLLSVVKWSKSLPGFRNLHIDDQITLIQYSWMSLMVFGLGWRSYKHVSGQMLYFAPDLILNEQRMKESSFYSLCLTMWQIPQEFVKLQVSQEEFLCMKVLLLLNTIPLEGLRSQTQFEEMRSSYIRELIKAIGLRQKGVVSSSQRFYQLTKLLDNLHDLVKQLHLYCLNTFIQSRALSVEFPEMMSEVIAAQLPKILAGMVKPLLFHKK

Take `Nc1cnn(-c2ccccc2)c(=O)c1Cl`: the Potency entry in test [1], in test [2], in test [3], in test [4], in [5] and in test [9] was “inactive” throughout. In addition, the Potency result in [10], in test [11], in test [12], in [13], in test [14] and in test [15] was “inactive” throughout. The compound was classed as inactive in test [6], in test [7] and in test [8].

On to `OC(c1ccc(F)cc1)(c1cncnc1)c1ccccc1Cl` (stereo unspecified), for which the Potency result in test [1], in test [2], in test [3], in test [4], in [5] and in [9] was “inactive” each time. Besides, the Potency result in test [10], in test [11], in test [12], in [13] and in test [15] was “inactive” throughout. The result in [16], in test [6] and in test [7] was inactive. For the same compound, in test [14], the Potency is 30.6 µM (active).

For the compound `O=C(NCO)NCO`, the Potency result in [1], in [2], in test [3], in [4], in test [5] and in [9] was “inactive” in each case. For the same compound, the Potency result in [10], in [11], in test [12], in [13], in [14] and in test [15] was “inactive” each time. Further, the compound was called inactive in [16] and in test [6].

As for `CCOC(=O)/C=C(C)/C=C/C[C@@H](C)CCCC(C)C`, the Potency entry in test [1], in [2], in [3], in test [4], in [5] and in test [9] was “inactive” throughout. Moreover, the Potency entry in test [10], in test [13], in test [18], in test [19] and in [15] was “inactive” throughout. The result in test [16], in test [6] and in test [7] was inactive. Further, the max activation in [17] is -2.62%.

`CCCCc1c(C)nc(NCC)[nH]c1=O`: the Potency result in test [1], in [2], in test [3], in [4], in test [5] and in test [9] was “inactive” throughout. In addition, the Potency result in test [10], in test [11], in test [13] and in test [15] was “inactive” each time. Besides, the result in test [16], in test [6], in [7] and in [8] was inactive.

As to `O=C(O)c1cccc(Cl)c1`, the Potency result in [1], in [2], in test [3], in test [4], in test [5] and in [9] was “inactive” in each case. The Potency entry in test [10], in test [11], in test [12], in [13], in test [14] and in test [15] was “inactive” in each case. Also, the result in [16], in test [6], in test [7] and in [8] was inactive.

For the compound `CCC(=O)c1ccccc1`, the Potency result in test [1], in [2], in test [3], in test [4], in [5] and in test [9] was “inactive” each time. The Potency result in [10], in test [11], in test [12], in test [13], in test [14] and in test [15] was “inactive” in each case. Besides, the compound was classed as inactive in test [16], in test [6] and in [7].

Regarding `CCOP(=S)(OCC)Oc1ncn(-c2ccccc2)n1`, the Potency entry in test [1], in [2], in [3], in test [4], in test [5] and in test [9] was “inactive” throughout. Besides, the Potency entry in [10], in test [11] and in test [12] was “inactive” each time. Moreover, the result in test [16], in [6] and in test [7] was inactive. The values for the Potency in [14] and in test [15] were 27.3 µM (active) and 31.7 µM (active), respectively.

Turning to `CCS(=O)(=O)C(C)(C)S(=O)(=O)CC`, the Potency result in test [1], in test [2], in test [3], in test [4], in [5] and in test [9] was “inactive” in each case. In addition, the Potency result in [10], in test [11], in test [12], in test [13], in [14] and in test [18] was “inactive” each time. Further, the Potency result in test [19] and in [15] was “inactive” throughout. Also, the result in test [16], in [7] and in [8] was inactive. Also, in test [17], the max activation is -0.861%.
